Out of some 360,000 compounds screened, about 16,000 (4.4%) were called active. Not shown: some 9% with an inconclusive outcome. The call rests on the fitted dose curve; in most records, active means well fitted inhibition curve with a large enough effect; inconclusive means small, poorly fitted or top-dose-only effect; inactive means no such curve, though single readings can be large or run the other way. Many of the other results were omitted from the sample, so actives are more common in it than they were.
Each compound was assayed against Bromodomain adjacent to zinc finger domain protein 2B (Homo sapiens) (UniProt Q9UIF8) (assay: qHTS Assay for Inhibitors of BAZ2B). Conditions: AlphaScreen BAZ2B-H3K14Ac peptide displacement; series mostly up to 114 µM; activity change, negative = inhibition: at the top concentration.
Bromodomain adjacent to zinc finger domain protein 2B (Homo sapiens), sequence (Q9UIF8 whole entry, looked up, the tested form may be a part): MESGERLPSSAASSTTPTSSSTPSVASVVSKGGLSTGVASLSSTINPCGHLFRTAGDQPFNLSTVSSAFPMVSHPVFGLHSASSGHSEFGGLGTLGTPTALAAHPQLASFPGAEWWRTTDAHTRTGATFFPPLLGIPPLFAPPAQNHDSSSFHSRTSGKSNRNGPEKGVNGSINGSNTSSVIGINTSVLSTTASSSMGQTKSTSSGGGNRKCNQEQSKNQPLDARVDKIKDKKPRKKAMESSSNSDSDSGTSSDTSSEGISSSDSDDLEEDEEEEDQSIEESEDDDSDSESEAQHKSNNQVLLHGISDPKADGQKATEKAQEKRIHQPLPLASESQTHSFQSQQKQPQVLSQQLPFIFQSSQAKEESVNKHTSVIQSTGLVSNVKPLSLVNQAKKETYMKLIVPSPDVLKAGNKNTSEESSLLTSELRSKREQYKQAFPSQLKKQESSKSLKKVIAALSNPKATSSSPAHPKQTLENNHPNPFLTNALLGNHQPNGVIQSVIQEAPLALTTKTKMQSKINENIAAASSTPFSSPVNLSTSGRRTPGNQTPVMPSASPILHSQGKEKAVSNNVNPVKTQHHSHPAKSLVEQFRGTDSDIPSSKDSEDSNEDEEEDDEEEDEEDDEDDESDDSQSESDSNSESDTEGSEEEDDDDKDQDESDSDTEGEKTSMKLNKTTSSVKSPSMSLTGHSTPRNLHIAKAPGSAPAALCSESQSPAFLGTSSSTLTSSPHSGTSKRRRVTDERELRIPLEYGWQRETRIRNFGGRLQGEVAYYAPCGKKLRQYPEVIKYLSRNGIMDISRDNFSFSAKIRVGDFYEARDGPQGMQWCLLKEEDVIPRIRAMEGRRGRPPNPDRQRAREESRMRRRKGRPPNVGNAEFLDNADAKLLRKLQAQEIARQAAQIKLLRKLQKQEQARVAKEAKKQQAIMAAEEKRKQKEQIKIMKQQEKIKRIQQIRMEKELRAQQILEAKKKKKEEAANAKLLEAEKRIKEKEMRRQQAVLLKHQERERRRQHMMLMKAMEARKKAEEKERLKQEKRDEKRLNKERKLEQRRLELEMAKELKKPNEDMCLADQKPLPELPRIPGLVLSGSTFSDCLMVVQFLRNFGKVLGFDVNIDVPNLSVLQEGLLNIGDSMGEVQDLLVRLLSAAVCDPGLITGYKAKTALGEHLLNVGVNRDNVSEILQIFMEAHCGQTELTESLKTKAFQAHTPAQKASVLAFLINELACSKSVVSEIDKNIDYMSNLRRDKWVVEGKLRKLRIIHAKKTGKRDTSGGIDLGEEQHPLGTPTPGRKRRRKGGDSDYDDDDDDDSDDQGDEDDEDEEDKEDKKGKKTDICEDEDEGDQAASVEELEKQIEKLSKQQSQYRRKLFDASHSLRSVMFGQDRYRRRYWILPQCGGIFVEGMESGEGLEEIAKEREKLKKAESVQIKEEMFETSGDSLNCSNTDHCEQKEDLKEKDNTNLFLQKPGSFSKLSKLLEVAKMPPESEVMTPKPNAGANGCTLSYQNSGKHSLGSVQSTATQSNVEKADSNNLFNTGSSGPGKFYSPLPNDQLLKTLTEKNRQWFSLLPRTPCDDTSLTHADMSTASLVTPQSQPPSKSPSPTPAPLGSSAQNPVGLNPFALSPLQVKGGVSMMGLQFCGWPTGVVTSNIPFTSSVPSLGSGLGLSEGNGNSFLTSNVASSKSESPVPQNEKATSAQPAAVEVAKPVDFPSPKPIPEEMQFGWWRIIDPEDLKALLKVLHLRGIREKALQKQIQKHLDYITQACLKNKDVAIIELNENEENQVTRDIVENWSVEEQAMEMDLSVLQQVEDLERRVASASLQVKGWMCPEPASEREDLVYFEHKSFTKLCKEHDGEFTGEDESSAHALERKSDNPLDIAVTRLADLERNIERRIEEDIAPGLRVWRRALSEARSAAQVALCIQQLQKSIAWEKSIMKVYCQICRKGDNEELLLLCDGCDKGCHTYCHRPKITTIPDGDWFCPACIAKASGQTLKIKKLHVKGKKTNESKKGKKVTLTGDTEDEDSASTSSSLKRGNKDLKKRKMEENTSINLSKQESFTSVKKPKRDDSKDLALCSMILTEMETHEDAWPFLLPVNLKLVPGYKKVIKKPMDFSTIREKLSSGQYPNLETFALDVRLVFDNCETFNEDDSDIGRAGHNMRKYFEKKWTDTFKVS
From the text: BAZ2B (bromodomain adjacent to zinc finger domain, 2B) belongs to a family of ubiquitously expressed bromodomain containing proteins, which biological function has not yet been elucidated. […] The interaction of BAZ2B with ISWI mediated by the BAZ1 motif has recently been described. […] The protocol is based on the AlphaScreen (PerkinElmer) displacement assay developed by NCGC [5], but uses the peptide ligand Biot-H3K14Ac, a high affinity binding partner for BAZ2B, in an AlphaScreen format. Although AlphaScreen has significant advantages with its utility in a variety of epigenetic target assays, the primary screening data provided in this deposition should be used with caution due to the prevalence of screening artifacts. The top compound concentration tested was 110uM in this assay, which increases number of actives and potential artifacts. An AlphaScreen counterscreen is highly recommended to be run against any putative actives to eliminate non-specific artifacts. Alternatively, one can use other AlphaScreen assays in PubChem to filter out promiscuous hits. Eberharter, A. et al. ACF1 improves the effectiveness of nucleosome mobilization by ISWI through PHD-histone contacts. The EMBO journal 23, 4029-4039. 2004. PMID: 15457208 [2] Jones, M.H. et al. A novel family of bromodomain genes. Genomics 63, 40-45. 2000. PMID: 10662543 [3] Yasgar, et al. Compound Management for Quantitative High-Throughput Screening. JALA. 2008 Apr;13(2):79-89. PMID: 18496600 [4] Inglese, et al. Quantitative high-throughput screening: a titration-based approach that efficiently identifies biological activities in large chemical libraries. Proc Natl Acad Sci. 1;103(31):11473-8. 2006. PMID: 16864780 [5] Quinn et al. A chemiluminescence-based method for identification of histone lysine methyltransferase inhibitors. Mol Biosyst 6(5): 782-8. 2010. PMID: 20567762 [6] Baell,Holloway. New substructure filters for removal of pan assay interference compounds (PAINS) from screening libraries and for their exclusion in bioassays. J Med Chem. 53(7):2719-40. 2010. PMID: 20131845 NIH Molecular Libraries Probe Production Network [MLPCN] NIH Chemical Genomics Center [NCGC] Structural Genomics Consortium (SGC) NIH Grant: 5U54 MH084681-02
To each well of a 1,536w plate, 2ul of BAZ2B protein (final 50nM) and 1ul biotinylated histone peptide acetylated at Lys14 [b-H3(5-23)K14Ac] (final 50nM) were added in 1x PBS buffer, pH 7.4, containing 0.01% Tween-20, using a nanoliter dispenser. Formation of a protein-peptide complex proceeded at room temperature for 30 min. A Kalypsys pin-tool was employed to transfer 23 nL of library compound solution in DMSO to each well. Following a 30 min incubation of the protein-peptide complex with compounds at room temperature, a mixture of 40 ug/mL each streptavidin-coated donor and nickel chelate acceptor AlphaScreen beads (final 10 ug/mL) were added in a 1ul dispense for a final volume of 4ul. A brief centrifugation followed (1000rpm, 1 min) and were then incubated protected from the light for 20 min at room temperature. Plates were read on an EnVision multilabel plate reader using the 1,536 plate HTS AlphaScreen aperture (excitation time 80 ms, measurement time 240 ms).
Further: nearly all actives have a fitted effect of over 60% in size.
On the % scale 0 is the no-effect control and ±100 the full control effect; potency means the concentration at half of the fitted maximal effect.

| SMILES | activity change, negative = inhibition | Potency |
| --- | --- | --- |
| COc1ccc(NC(=O)CSc2nccn2C2CCCC2)cc1OC | -26.7% (inactive) |  |
| Cc1onc(-c2ccc(F)cc2F)c1C(=O)Nc1cccc(C(F)(F)F)c1 | -2.91% (inactive) |  |
| O=C(NCCc1ccc(Cl)cc1)c1cccc(N2CCCC2=O)c1 | -0.783% (inactive) |  |
| COc1ccc(NC(=O)C(c2ccccc2)N2Cc3ccccc3C2=O)cc1 (stereo not given) | -15.6% (inactive) |  |
| COc1ccccc1CNC(=O)c1ccc(-n2c(C)cc3c2CCCC3)cc1 | -9.34% (inactive) |  |
| O=C(NCc1ccccc1)C1CCN(S(=O)(=O)c2ccc3[nH]c(=O)ccc3c2)CC1 | 7.93% (inactive) |  |
| COc1ccccc1CNCc1cccs1 | 2.33% (inactive) |  |
| FC(F)(F)c1cc(Nc2nc3ccccc3c3nncn23)ccc1Cl | -0.167% (inactive) |  |
| CCc1ccc(CNC(=O)c2cc3c(=O)n(CC)c4ccccc4c3s2)cc1 | -8.35% (inactive) |  |
| C=CCc1cc(C)ccc1OCCCn1ccnc1 |  | 31.6 µM (active) |
| c1ccc(-c2ccccc2OCCN2CCCCC2)cc1 |  | 50.1 µM (active) |
| CCCCOC(=O)/C(C#N)=C/c1ccc(-c2cccc(C(F)(F)F)c2)o1 | -15.6% (inactive) |  |
| COc1ccc(/C=C/C(=O)OCC(=O)Nc2cccc(Oc3ccccc3)c2)c(OC)c1 | 0.384% (inactive) |  |
| COc1ccc(-n2c(SCC(=O)Nc3sc4c(c3C#N)CCCC4)nnc2-c2ccc(O)cc2)cc1 |  | 79.4 µM (active) |
| Cc1ccc(NC(=O)c2nc[nH]c2C(=O)N[C@@H](CCCCNC(=O)OC(C)(C)C)C(=O)OC(C)(C)C)cc1 | 4.5% (inactive) |  |
| CN(CC(=O)Nc1ccccc1F)S(=O)(=O)c1ccc2c(c1)c(=O)n(C)c(=O)n2C | 4.31% [at 57.1 µM] (inactive) |  |
| Cc1cc2oc(C(=O)N(Cc3ccc(Cl)cc3)Cc3ccco3)c(C)c2cc1Cl | -4.19% (inactive) |  |
| Cc1ccc(C(=O)NC(=S)Nc2ccc(N3CCOCC3)cc2)cc1 |  | 14.1 µM (active) |
| O=C(CC1C(=O)N(c2ccccc2)C(=O)N1CCc1cccs1)Nc1ccc(F)cc1 (stereo not given) | -2.54% (inactive) |  |
| CCc1nc2nc(C)cc(Nc3ccc(F)c(Cl)c3)n2n1 | 1.95% (inactive) |  |
| CCCCOc1ccc(Cn2c(=O)oc3ccc(C)cc32)cc1OC | 71.6% (inactive) |  |
| CCC(=O)Nc1nc(C)c(C(=O)Nc2cccc(Cl)c2)s1 | -34.4% (inactive) |  |
| COc1ccc(-c2cn3nc(N4CCCC(C(=O)NCCCOC(C)C)C4)sc3n2)cc1 (stereo not given) | -28% (inactive) |  |
| COc1cccc(NC(=O)NCCN2CCCCC2)c1 | 7.24% (inactive) |  |
| Cc1cccc(N2CCN(C(=O)CCSCc3ccccc3F)CC2)c1C | 17.7% (inactive) |  |

| SMILES | activity change, negative = inhibition | Potency |
| --- | --- | --- |
| CCc1ccc(NC(=O)CN2CCSc3ccc(S(=O)(=O)N4CCCC4)cc32)cc1 | -26.5% (inactive) |  |
| O=C(OCc1cc(=O)n2nc(C3CC3)sc2n1)c1ccccc1Cl | -7.57% (inactive) |  |
| O=C(CN1C(=O)C2C3C=CC(C3)C2C1=O)Nc1nc(-c2ccccn2)cs1 (stereo not given) |  | 50.1 µM (active) |
| CCOC(=O)C1Sc2[nH]c(=O)sc2C(c2ccc(Cl)cc2)C1C(=O)OCC (stereo not given) |  | 50.1 µM (active) |
| COc1ccccc1Nc1nc(N)nc(N)c1S(=O)(=O)c1ccccc1 | -19.9% (inactive) |  |
| COc1ccc(-n2c(=O)c3sc4ccccc4c3n(CC(=O)Nc3cccc(C)c3)c2=O)cc1 | -6.4% (inactive) |  |
| CCc1cccc(NC(=O)c2cnc(N3CCOCC3)c3ccccc23)c1 | -0.0325% (inactive) |  |
| COc1ccc(-n2cc(-c3ccccc3)c3c(=S)nc[nH]c32)cc1 |  | 79.4 µM (active) |
| COc1ccc(OC)c(CNC(=O)CN2C(=O)CCn3nc(-c4cn(C)c5ccccc45)cc32)c1 | -33.4% (inactive) |  |
| COc1ccc(CCC(=O)NCCc2csc(-c3ccc(Cl)cc3)n2)cc1 | -4.25% (inactive) |  |
| Cc1ccc(C)c(CN2C(=O)c3ccccc3S(=O)c3ccc(C(=O)N4CCOCC4)cc32)c1 (stereo not given) | -12.7% (inactive) |  |
| O=C(CN1CCCCCC1)Nc1ccc(Br)cc1[N+](=O)[O-] |  | 15.8 µM (active) |
| O=C(NC1CCN(Cc2ccccc2)CC1)c1ccc(Cn2c(=O)c3ccccc3n(Cc3cccc(F)c3)c2=O)cc1 | -3.86% (inactive) |  |
| Cc1ccc(NC(=O)CN2c3ccccc3S(=O)(=O)c3ccccc32)cc1F | -11.7% (inactive) |  |
| Cc1cc(/C=C2\SC(=O)N(C)C2=O)c(C)n1-c1cccc(C(=O)O)c1 |  | 79.4 µM (active) |
| Cc1ccc(Nc2nc(-c3sc(NC(=O)c4ccccc4)nc3C)cs2)cc1 |  | 50.1 µM (active) |
| CCC1CCCCN1S(=O)(=O)c1ccc(NC(=O)c2cc(=O)c3ccccc3o2)cc1 (stereo not given) | -2.23% (inactive) |  |
| COc1ccc(OC)c(NC(=O)CCN2CCC(C)CC2)c1 | 3.12% (inactive) |  |
| CN(c1ccccc1)c1ccc(/C=c2\s/c(=C(/C#N)C(=O)C(C)(C)C)n(Cc3ccco3)c2=O)cc1 | -37.8% (inactive) |  |
| Fc1ccc(N2CCN(Cc3cnc(Oc4ccc(Br)cc4)s3)CC2)cc1 | -9.51% (inactive) |  |
| CCNS(=O)(=O)c1ccc(NC(=O)CSc2nc(-c3ccco3)cc(C(F)(F)F)n2)cc1 | -15.5% (inactive) |  |
| COc1ccc(-c2cc(C(=O)N(C)Cc3ccccc3)c3ccccc3n2)cc1 | -2.29% (inactive) |  |
| CC1=C(C(=O)Nc2ccccc2Cl)C(c2cccs2)n2ncnc2N1 (stereo not given) | -4.03% (inactive) |  |
| CC(O)CN(Cc1ccc(Cl)cc1)CC(C)O (stereo not given) |  | 56.2 µM (active) |
| O=c1[nH]n2c(=O)c3c([nH]c2c1N=Nc1ccccc1)CCC3 |  | 39.8 µM (active) |
